According to PubChem BioAssay AID1159580 (chemical genetic matrix, 2015):
About 2,000 (36%) of roughly 5,500 compounds were called active. Not shown: some 18% with an inconclusive outcome. Some of the results follow. Values without a mark were called inactive. No stated cut-off is given here; in the data, active means normalized growth mostly below about 0.91 (no sharp cut-off); inconclusive means no clear call, values can overlap the other calls; inactive means mostly above about 0.92.

Assay: chemical genetic growth profiling, strain panel (AID 1159580);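 further: tested at 20 µM; growth read once vehicle control cultures reached saturation at 30 °C; 1 = growth at the plate median or of vehicle wells; lower values mean less growth of the strain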
Conditions: growth OD

## COC(=O)C(C)c1ccc(C(=O)c2cccs2)cc1 (configuration not stated)
S. cerevisiae deletion strains, locus YJR075W, strain HOC1, active compounds read low
  normalized growth: 1.07
S. cerevisiae deletion strains, locus YKL009W, strain mrt4, active compounds read low
  normalized growth: 0.905
S. cerevisiae deletion strains, locus YKL068W, active compounds read low
  normalized growth: 0.967
S. cerevisiae deletion strains, locus YKL085W, strain MDH1 (second series), active compounds read low
  normalized growth: 0.941
S. cerevisiae deletion strains, locus YKL085W, strain MDH1, active compounds read low
  normalized growth: 0.941
S. cerevisiae deletion strains, locus YKL160W, strain elf1, active compounds read low
  normalized growth: 1
S. cerevisiae deletion strains, locus YKL190W, strain CNB1, active compounds read low
  normalized growth: 0.997
S. cerevisiae deletion strains, locus YKR001C, strain vps1, active compounds read low
  normalized growth: 0.936
S. cerevisiae deletion strains, locus YKR026C, strain gcn3, active compounds read low
  normalized growth: 1
S. cerevisiae deletion strains, locus YKR091W, strain srl3, active compounds read low
  normalized growth: 1.01
S. cerevisiae deletion strains, locus YLL001W, strain dnm1, active compounds read low
  normalized growth: 1.01
S. cerevisiae deletion strains, locus YLL026W, active compounds read low
  normalized growth: 1.01
S. cerevisiae deletion strains, locus YLL041C, strain sdh2, active compounds read low
  normalized growth: 1.01
S. cerevisiae deletion strains, locus YLR027C, strain aat2, active compounds read low
  normalized growth: 1.01
S. cerevisiae deletion strains, locus YLR039C, strain RIC1, active compounds read low
  normalized growth: 0.862
S. cerevisiae deletion strains, locus YLR058C, strain SHM2, active compounds read low
  normalized growth: 0.989
S. cerevisiae deletion strains, locus YLR102C, strain apc9, active compounds read low
  normalized growth: 0.966
S. cerevisiae deletion strains, locus YLR113W, strain HOG1, active compounds read low
  normalized growth: 0.943
S. cerevisiae deletion strains, locus YLR221C, strain rsa3, active compounds read low
  normalized growth: 0.978
S. cerevisiae deletion strains, locus YLR258W, strain gsy2, active compounds read low
  normalized growth: 1.02
S. cerevisiae deletion strains, locus YLR262C, strain YPT6 (second series), active compounds read low
  normalized growth: 0.998
S. cerevisiae deletion strains, locus YLR262C, strain YPT6, active compounds read low
  normalized growth: 0.842
S. cerevisiae deletion strains, locus YLR268W, strain sec22, active compounds read low
  normalized growth: 0.956
S. cerevisiae deletion strains, locus YLR320W, strain mms22, active compounds read low
  normalized growth: 1.01
S. cerevisiae deletion strains, locus YLR330W, strain CHS5, active compounds read low
  normalized growth: 0.979
S. cerevisiae deletion strains, locus YLR342W, strain FKS1 (second series), active compounds read low
  normalized growth: 0.881
S. cerevisiae deletion strains, locus YLR342W, strain FKS1, active compounds read low
  normalized growth: 1.02
S. cerevisiae deletion strains, locus YLR357W, strain rsc2, active compounds read low
  normalized growth: 1.02
S. cerevisiae deletion strains, locus YLR370C, strain arc18, active compounds read low
  normalized growth: 1.01
S. cerevisiae deletion strains, locus YLR371W, strain rom2, active compounds read low
  normalized growth: 0.958
S. cerevisiae deletion strains, locus YLR384C, strain iki3, active compounds read low
  normalized growth: 1.01
S. cerevisiae deletion strains, locus YLR418C, strain cdc73, active compounds read low
  normalized growth: 1.06
S. cerevisiae deletion strains, locus YML016C, strain PPZ1, active compounds read low
  normalized growth: 0.993
S. cerevisiae deletion strains, locus YML032C, strain rad52, active compounds read low
  normalized growth: 0.934
S. cerevisiae deletion strains, locus YML120C, strain ndi1, active compounds read low
  normalized growth: 1.01
S. cerevisiae deletion strains, locus YML124C, strain tub3, active compounds read low
  normalized growth: 0.958
S. cerevisiae deletion strains, locus YMR058W, strain fet3, active compounds read low
  normalized growth: 1.01
S. cerevisiae deletion strains, locus YMR078C, strain ctf18, active compounds read low
  normalized growth: 0.934
S. cerevisiae deletion strains, locus YMR125W, strain sto1, active compounds read low
  normalized growth: 1.02
S. cerevisiae deletion strains, locus YMR129W, active compounds read low
  normalized growth: 1.01
S. cerevisiae deletion strains, locus YMR205C, strain PFK2, active compounds read low
  normalized growth: 1.01
S. cerevisiae deletion strains, locus YMR223W, strain ubp8, active compounds read low
  normalized growth: 0.913
S. cerevisiae deletion strains, locus YMR231W, strain pep5, active compounds read low
  normalized growth: 0.996
S. cerevisiae deletion strains, locus YMR263W, strain SAP30, active compounds read low
  normalized growth: 1.01
S. cerevisiae deletion strains, locus YMR307W, strain GAS1, active compounds read low
  normalized growth: 0.973
S. cerevisiae deletion strains, locus YNL067W, strain RPL9B, active compounds read low
  normalized growth: 0.988
S. cerevisiae deletion strains, locus YNL071W, strain lat1, active compounds read low
  normalized growth: 1.01
S. cerevisiae deletion strains, locus YNL128W, strain TEP1, active compounds read low
  normalized growth: 1.03
S. cerevisiae deletion strains, locus YNL153C, strain GIM3, active compounds read low
  normalized growth: 1.02
S. cerevisiae deletion strains, locus YNL183C, strain NPR1, active compounds read low
  normalized growth: 0.912
S. cerevisiae deletion strains, locus YNL209W, strain ssb2, active compounds read low
  normalized growth: 1.01
S. cerevisiae deletion strains, locus YNL233W, strain BNI4, active compounds read low
  normalized growth: 1.01
S. cerevisiae deletion strains, locus YNL248C, strain rpa49, active compounds read low
  normalized growth: 1
S. cerevisiae deletion strains, locus YNL250W, strain rad50, active compounds read low
  normalized growth: 0.976
S. cerevisiae deletion strains, locus YNL271C, strain bni1, active compounds read low
  normalized growth: 0.939
S. cerevisiae deletion strains, locus YNL298W, strain CLA4, active compounds read low
  normalized growth: 0.932
S. cerevisiae deletion strains, locus YNL307C, strain MCK1, active compounds read low
  normalized growth: 0.819 (active)
S. cerevisiae deletion strains, locus YNL322C, strain KRE1 (second series), active compounds read low
  normalized growth: 1.01
S. cerevisiae deletion strains, locus YNL322C, strain KRE1, active compounds read low
  normalized growth: 0.991
S. cerevisiae deletion strains, locus YNR049C, strain mso1, active compounds read low
  normalized growth: 1.02
S. cerevisiae deletion strains, locus YNR052C, strain pop2, active compounds read low
  normalized growth: 0.945
S. cerevisiae deletion strains, locus YOL006C, strain TOP1, active compounds read low
  normalized growth: 0.921
S. cerevisiae deletion strains, locus YOL012C, strain htz1
  normalized growth: 2.2
S. cerevisiae deletion strains, locus YOL147C, strain pex11, active compounds read low
  normalized growth: 0.97
S. cerevisiae deletion strains, locus YOR001W, strain rrp6, active compounds read low
  normalized growth: 0.983
S. cerevisiae deletion strains, locus YOR061W, strain CKA2, active compounds read low
  normalized growth: 0.985
S. cerevisiae deletion strains, locus YOR069W, strain VPS5, active compounds read low
  normalized growth: 0.986
S. cerevisiae deletion strains, locus YOR070C, strain gyp1, active compounds read low
  normalized growth: 1.01
S. cerevisiae deletion strains, locus YOR080W, strain dia2, active compounds read low
  normalized growth: 1.02
S. cerevisiae deletion strains, locus YOR083W, strain WHI5, active compounds read low
  normalized growth: 1
S. cerevisiae deletion strains, locus YOR106W, strain vam3, active compounds read low
  normalized growth: 0.995
S. cerevisiae deletion strains, locus YOR136W, strain idh2, active compounds read low
  normalized growth: 0.959
S. cerevisiae deletion strains, locus YOR144C, strain elg1, active compounds read low
  normalized growth: 0.96
S. cerevisiae deletion strains, locus YOR184W, strain ser1, active compounds read low
  normalized growth: 0.747 (active)
S. cerevisiae deletion strains, locus YOR231W, strain MKK1, active compounds read low
  normalized growth: 0.954
S. cerevisiae deletion strains, locus YOR265W, strain rbl2, active compounds read low
  normalized growth: 1
S. cerevisiae deletion strains, locus YOR270C, strain vph1, active compounds read low
  normalized growth: 0.969
S. cerevisiae deletion strains, locus YOR290C, strain snf2, active compounds read low
  normalized growth: 1
S. cerevisiae deletion strains, locus YOR316C, strain cot1, active compounds read low
  normalized growth: 0.97
S. cerevisiae deletion strains, locus YPL051W, strain arl3, active compounds read low
  normalized growth: 1
S. cerevisiae deletion strains, locus YPL055C, strain LGE1, active compounds read low
  normalized growth: 1.04
S. cerevisiae deletion strains, locus YPL078C, strain atp4, active compounds read low
  normalized growth: 1.01
S. cerevisiae deletion strains, locus YPL106C, strain sse1, active compounds read low
  normalized growth: 1.01
S. cerevisiae deletion strains, locus YPL240C, strain hsp82, active compounds read low
  normalized growth: 1.02
S. cerevisiae deletion strains, locus YPL241C, strain CIN2, active compounds read low
  normalized growth: 0.995
S. cerevisiae deletion strains, locus YPL256C, strain CLN2, active compounds read low
  normalized growth: 0.962
S. cerevisiae deletion strains, locus YPR119W, strain clb2, active compounds read low
  normalized growth: 0.971
S. cerevisiae deletion strains, locus YPR141C, strain kar3, active compounds read low
  normalized growth: 0.968
S. cerevisiae deletion strains, locus YPR163C, strain tif3, active compounds read low
  normalized growth: 0.95
S. cerevisiae deletion strains, locus YPR167C, strain met16, active compounds read low
  normalized growth: 0.967
S. cerevisiae deletion strains, strain wtn01, active compounds read low
  normalized growth: 0.982
S. cerevisiae strains, strain wild type, active compounds read low
  normalized growth: 0.983
